The values that follow come from PubChem BioAssay (NCATS).

Unmarked numbers belong to inactive results. Activity calls are given as the source filed them. The call rests on the fitted dose curve; in most records, active means well fitted activation curve with a large enough effect; inconclusive means small, poorly fitted or top-dose-only effect, or effect the other way; inactive means flat fitted curve, though single readings scatter.
Potency means the concentration at half of the fitted maximal effect.

The nature of this assay: Cellular Toxicity (caspase-3) Renal Proximal Tubule (AID 667).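 Further: cells exposed to compound for 16 hours at 37 °C before detection.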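 On caspase-3 activation: 0% = DMSO basal and 100% = 10 µM staurosporine.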 To be noted: renal proximal tubule cells, primary cells freshly taken from rat; Potency: caspase-3 activation; series mostly up to 91.7 µM; caspase-3 activation: at the top concentration. The source says:
NIH Chemical Genomics Center [NCGC]
NIH Molecular Libraries Screening Centers Network [MLSCN]
National Institutes of Environmental Health Sciences [NIEHS]
National Toxicology Program [NTP]
We have developed a 1536-well cell-based assay for quantitative high throughput screening (qHTS) against a number of cell lines to determine in vitro caspase 3/7 activity of small molecules. This particular assay uses the primary kidney proximal tubule cells freshly isolated from rat.
NCGC Assay Protocol Summary:
The Caspase-Glo 3/7 assay (Promega) is a homogeneous method to measure caspase-3 and caspase-7 activities in cultured cells. The quantitation of caspase 3/7 activity is based on the cleavage of a peptide-aminoluciferin substrate. After caspase cleaves the substrate the free aminoluciferin is liberated and serves as the substrate of luciferase, which generates the light. The luminescent signal is proportional to the amount of caspase 3/7 activity present.
Using the Caspase-Glo 3/7 assay, the amount of caspase 3/7 activity was measured in the rat kidney proximal tubule cells with complete culture medium following compound treatment for 16 hours. The assay was performed in opaque white 1536-well plates. In the screen, staurosporine and doxorubicin were used as positive controls. Library compounds were measured for their ability to cause the activation of caspase 3/7 in the cell line, as reflected by an increase in luminescence signal, in a concentration-dependent manner. Data were normalized to the controls for basal activity (DMSO only) and 100% stimulation (10 uM staurosporine). AC50 values were determined from concentration-response data modeled with the standard Hill equation.
qHTS protocol for caspase 3/7 assay in rat kidney proximal tubule cells
[Step] [Parameter] [Value] [Description]
1. Reagent; 5 uL; 1000 rat kidney proximal tubule cells/well
2. Time; 5 hr; 37 °C incubation
4. Controls; 23 nL; doxorubicin 7 pM to 100 uM & staurosporine 1.4 pM to 20 uM
5. Time; 16 hr; 37 °C incubation
6. Reagent; 5 uL; Caspase-Glo 3/7 reagent
7. Time; 1 hr; Room Temperature
8. Detection; Luminescence; Viewlux plate reader
Keywords: caspase 3/7, apoptosis, rat kidney proximal tubule cells, luminescence, NTPHTS, NTPHTS_NCGC, NIEHS, EPA, DSSTox, MLSMR, MLSCN, NIH Roadmap, qHTS, NCGC
For `CN(C)c1ccc(C(=C2C=CC(=[N+](C)C)C=C2)c2ccc(N(C)C)cc2)cc1`, the Potency was 31.6 µM (active).

Regarding `Cc1cc(NS(=O)(=O)c2ccc(N)cc2)no1`, the “caspase-3 activation” value is 0.948%.

On to `C[C@]12C=CC(=O)C=C1CC[C@@H]1[C@@H]2C(=O)C[C@@]2(C)[C@H]1CC[C@]2(O)C(=O)CO`, for which the “caspase-3 activation” value is -3.14%.

For the molecule `Cc1nnc(NS(=O)(=O)c2ccc(N)cc2)s1`, the “caspase-3 activation” value was 4.85%.

As for `NNC(=O)c1ccncc1`, the “caspase-3 activation” value was -5.16%.

For `CC1=NN(c2ccccc2)C(=O)C1`, the “caspase-3 activation” value was -8.06%.

For `CCc1cc(C(N)=S)ccn1`, the “caspase-3 activation” value is -9.99%.

`COc1ccc2cc3[n+](cc2c1OC)CCc1cc2c(cc1-3)OCO2`: the “caspase-3 activation” value was -8.77%.

Consider `Cc1ncc([N+](=O)[O-])n1CCO`, for which the “caspase-3 activation” value was -5.25%.

With `Cc1ccnc2c1NC(=O)c1cccnc1N2C1CC1`, the “caspase-3 activation” value is 2.72%.

Regarding `O=C(N[C@H](CO)[C@H](O)c1ccc([N+](=O)[O-])cc1)C(Cl)Cl`, the “caspase-3 activation” value was -2.42%.

As to `Cc1noc(NS(=O)(=O)c2ccc(N)cc2)c1C`, the “caspase-3 activation” value was 9.2%.

Consider `CC(=O)[C@H]1CC[C@H]2[C@@H]3CCC4=CC(=O)CC[C@]4(C)[C@H]3CC[C@]12C`, for which the Potency result is “inactive”.

For `O=C(O)c1cc(=O)[nH]c(=O)[nH]1`, the “caspase-3 activation” value is -9.69%.

On to `NC(N)=NC(N)=NCCc1ccccc1`, for which the “caspase-3 activation” value is 8.74%.

For the molecule `N=C(N)c1ccc(OCCCCCOc2ccc(C(=N)N)cc2)cc1`, the “caspase-3 activation” value was 21.8%.
